Rows were chosen to be rich in hits. Some 11% of all compounds tested hit in one or more screens of this group.
BAZ2B inh = BAZ2B (human) inhibition. 4.4% of 360,000 active. AID 504333. AlphaScreen BAZ2B-H3K14Ac peptide displacement. Potency, µM (top dose mostly 114 µM), for inactives: at the top dose activity change, negative = inhibition, hits mostly inhibitors. Q9UIF8; further: potency means the concentration at half of the fitted maximal effect; on the % scale 0 is the no-effect control and ±100 the full control effect; nearly all actives have a fitted effect of over 60% in size
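Multi-concentration screen (max 110 uM) measuring displacement of acetylated histone H3 peptide from BAZ2B by AlphaScreen, using 50 nM protein, 50 nM peptide and 10 ug/mL streptavidin donor plus Ni-chelate acceptor beads.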
L3MBTL1 block = inhibitors of human L3MBTL1; Q9Y468; AlphaScreen L3MBTL1–H3K9me1 peptide binding; Potency, µM (highest dose often 57.1 µM), for the others: top-dose activity, negative = inhibition, hits mostly inhibitors; 0.66% of 230,000 active; AID 485360; further: potency means the concentration at half of the fitted maximal effect; on the % scale 0 is the no-effect control and ±100 the full control effect; nearly all actives have a fitted effect of over 60% in size
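AlphaScreen assay: L3MBTL1 (50 nM final) was preincubated 30 min at room temperature with biotinylated H3(1-15)K9me1 peptide (75 nM final), then 30 min with library compounds; streptavidin donor and nickel chelate acceptor beads (10 ug/mL final) added, 30 min dark.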
JMJD2A Tudor inh = blocks the human JMJD2A Tudor domain; O75164; AlphaScreen JMJD2A-Tudor / H3K4me3 peptide binding; Potency, µM (top dose mostly 114 µM), for inactives: at the top dose activity change, negative = inhibition, actives largely listed as inhibitors; 4.4% of 390,000 active; AID 504339; further: potency means the concentration at half of the fitted maximal effect; on the % scale 0 is the no-effect control and ±100 the full control effect; nearly all actives have a fitted effect of over 50% in size
PI5P4K alpha inh = PI5P4K alpha (human) kinase inhibition; max response, %; P48426; 1.2% of 330,000 active; PI5P4Kalpha enzyme, ADP-Glo luminescence, 60 min; stronger effect = lower value; active means max response of -50% or lower; inconclusive means between -30% and -50%; inactive means -30% or higher; further: value at the top dose of about 77 µM; on the % scale 0 is the no-effect control and ±100 the full control effect
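Quantitative HTS of the MLSMR library against PI5P4Kalpha with substrate. ATP added last at 5 microM final; room temperature, 60 minutes. Remaining ATP depleted, ADP converted and read as luminescence.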
G9a inh = inhibitors of human histone lysine methyltransferase G9a; AID 504332; G9a H3K9 monomethylation, AlphaScreen, 2 h; 8.8% of 350,000 active; Potency, µM (highest dose often 102 µM), for the others: top-dose activity, negative = inhibition, hits mostly inhibitors; further: potency means the concentration at half of the fitted maximal effect; on the % scale 0 is the no-effect control and ±100 the full control effect; nearly all actives have a fitted effect of over 75% in size
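Chemiluminescent proximity detection of H3K9 monomethylation, read after 10 min bead incubation in the dark. Reaction: 20 nM G9a, 500 nM biotin-H3K9 peptide, 20 uM SAM cofactor, 2 h, room temperature, following 15 min enzyme-compound preincubation.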
HP1b binding inh = inhibitors of HP1-beta chromodomain binding to methylated histone tails; P83916; Potency, µM (titrated, usually from 114 µM), inactives show top-dose activity change, negative = inhibition, usual class: inhibitors; AlphaScreen HP1-beta / biotin-H3K9me3 peptide binding; 0.56% of 390,000 active; further: potency means the concentration at half of the fitted maximal effect; nearly all actives have a fitted effect of over 70% in size
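Compound inhibition of the preformed complex between 50 nM HP1-beta and 50 nM biotinylated H3K9me3 peptide was read by AlphaScreen. Buffer was PBS pH 7.4 with 0.01% Tween-20. Incubations ran 30 min at room temperature, with 10 ug/mL donor/acceptor beads.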
An asterisk follows results filed as active; ? = inconclusive; . = no result shown; [ ] = remark or other dose. Unless noted, the call rests on the fitted dose curve; in most records, active means well fitted inhibition curve with a large enough effect; inconclusive means small, poorly fitted or top-dose-only effect; inactive means no such curve, though single readings can be large or run the other way.

SMILES	BAZ2B inh	L3MBTL1 block	JMJD2A Tudor inh	PI5P4K alpha inh	G9a inh	HP1b binding inh
Cc1ccc(C(OCC(O)CNC(C)c2ccccc2)c2ccccc2)cc1 (stereo unspecified)	40µM*	14%	1.3µM*	24	8.9µM*	?
COc1ccc(CN(C)Cc2c(O)ccc3cc(Br)ccc23)cc1OC	?	.	-22%	6	25µM*	2%
O=C(NC(=S)N1CCCCC1)c1cccs1	-37%	1%	-19%	4	?	-8%
S=c1[nH]nc(C2CCCCC2)n1/N=C/c1ccco1	-9%	-6%	13µM*	6	1.4µM*	-5%
N#Cc1c(N)[nH]c(=S)c(C#N)c1-c1ccccc1	.	8%	?	.	1.1µM*	-5%
CC(C)NC(=O)N(C)C[C@H]1Oc2ccc(NS(=O)(=O)c3cn(C)cn3)cc2C(=O)N([C@H](C)CO)C[C@@H]1C	.	0%	40µM*	-6	.	-22%
CC1CC(C)CN(S(=O)(=O)c2ccc(C(=O)Nc3nnc(C4CC4)o3)cc2)C1 (stereo unspecified)	?	.	-10%	-1	55%	54%
COc1ccc(OCC(=O)NNC(=O)C(=O)Nc2ccccc2)cc1	.	7%	-3%	0	.	27%
CCCCn1c(N)c(N(CC(C)C)C(=O)CSCC(=O)Nc2ccc(OC)cc2)c(=O)[nH]c1=O	12%	-4%	-20%	-3	-45%	4%
CCOC(=O)c1cc(S(=O)(=O)NC2CCN(C(=O)OCC)CC2)cn1C	3%	-10%	-14%	-22	50µM*	28%
O=C(CCc1nc2ccccc2[nH]1)N1CCc2ccccc2C1	5%	26%	-21%	-2	89µM*	14%
NC(=O)c1ccc(Nc2ccc([N+](=O)[O-])cc2[N+](=O)[O-])cc1	-28%	-13%	-23%	3	?	-7%
O=C(O)CC(NCc1ccco1)C(=O)OCCCl (stereo unspecified)	?	12%	28µM*	0	7.9µM*	-3%
COc1ccc(OC)c(C2CC(=O)Nc3c2c(=O)[nH]c2nc4ccccc4n32)c1 (stereo unspecified)	-19%	.	-13%	.	16%[59 µM]	20%
Cc1ccc(C)c(C(=O)c2c(N)c(-c3nc(-c4ccc5c(c4)OCO5)cs3)c3ccccn23)c1	13%	.	-15%	.	14%[59 µM]	28%
CC(C)(C)NC(=O)COc1ccc(CNCc2cccnc2)cc1	?	-2%	89µM*	0	-37%	35%
CN(c1ccccc1)S(=O)(=O)c1cccc(NC(=O)CN2CCc3ccccc3C2)c1	.	-5%	-14%	1	-24%	26%
COCc1c(Br)c(C)nc2sc3c(=O)n(-c4cccc(Br)c4)nnc3c12	-1%	.	-21%	.	-23%[59 µM]	18%
c1ccc(-c2n[nH]c(-c3ccccn3)n2)cc1	8.9µM*	.	?	-1	?	37%
CCc1ccc(N=C2NC(=O)CS2)cc1	-5%	6%[2.29 µM]	-1%	-1	15%[0.501 µM]	21%
CCOC(=O)c1c(C)[nH]c(-c2csc(C)n2)c1C	?	.	?	-4	?	?
CCOC(=O)c1sc(NC(=O)CCN2CC(C)OC(C)C2)c(C(=O)OCC)c1C (stereo unspecified)	-9%	.	.	.	45µM*	.
COc1ccc(CC(=O)NNC(=O)c2cccnc2)cc1OC	?	-11%	-3%	1	0%	39%
O=C(O)c1ccc2c(c1)C(=O)N(C(Cc1ccccc1)C(=O)O)C2=O (stereo unspecified)	?	20%	-18%	.	-38%[59 µM]	28%
C=C(CN(C)C)C(=O)c1cc(OC)c(OC)cc1OC	.	.	79µM*	3	.	?
NS(=O)(=O)c1cccc(NC(=O)COC(=O)Cc2ccc(S(=O)(=O)N3CCOCC3)s2)c1	.	.	-23%	-17	.	3%
CC1(C)Cc2c(sc3nn[nH]c(=O)c23)CO1	14%	-5%	-12%	-8	32µM*	-13%
CCNc1nc(NCC)n2c(SCC(=O)Nc3ccc(CC)cc3)nnc2n1	-33%	-1%	?	?	2.5µM*	?
